This note sets out measurements from PubChem BioAssay AID2240 (Broad Institute, 2010).

Structures are written as SMILES. Among all 37,000 compounds or so, about 100 (0.27%) were called active. Rule as the data show it: active = inhibition above about 85%; inconclusive = no clear call, values can overlap the other calls; inactive = below about 68%. This excerpt belongs to a sample that is enriched for actives.

The inhibition is the change of the read-out against control, counted positive when it falls.

The experiment in a line: inhibitors of MITF, primary screen, MITF inhibitor project, cell-based, luminescence (AID 2240).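 Also: human melanocyte line stably carrying TRPM1 promoter luciferase reporter.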 The note with it: TRPM1 promoter luciferase, 24 h, hits give high values, concentration not given here.
Regarding `C[C@H]1CN([C@@H](C)CO)C(=O)Cc2cc(NC(=O)C3CC3)ccc2O[C@H]1CN(C)C(=O)Nc1ccc(C(F)(F)F)cc1`, the inhibition is -4.89% (inactive).

As to `C[C@H](CO)N1C[C@H](C)[C@H](CN(C)S(=O)(=O)c2cn(C)cn2)Oc2ccc(NS(=O)(=O)c3ccccc3)cc2C1=O`, the inhibition was -1.93% (inactive).

For `Cc1ccc(N(CC(=O)Nc2ccccc2Sc2ccccc2)S(C)(=O)=O)c(C)c1`, the inhibition was -5.49% (inactive).

Turning to `Cc1ccc(-n2c(SCC(=O)Nc3ccc(F)c(F)c3)nnc2-c2cnccn2)cc1`, the inhibition is -1.94% (inactive).

In the case of `Cc1noc(C)c1S(=O)(=O)N(C)C[C@H]1Oc2ccc(NC(=O)CCN3CCOCC3)cc2CC(=O)N([C@H](C)CO)C[C@H]1C`, the inhibition is 10.6% (inactive).

`Cc1noc(C)c1NC(=O)Nc1cccc2c1O[C@@H](CN(C)Cc1ccc(C(F)(F)F)cc1)[C@@H](C)CN([C@@H](C)CO)C2=O`: the inhibition is 1.59% (inactive).

On to `C[C@H]1CN([C@@H](C)CO)C(=O)Cc2cc(NC(=O)Nc3ccccc3)ccc2O[C@H]1CN(C)S(=O)(=O)c1cn(C)cn1`, for which the inhibition was -4.73% (inactive).

As to `C[C@H](CO)N1C[C@H](C)[C@H](CN(C)S(=O)(=O)c2cn(C)cn2)Oc2c(NC(=O)c3ccc(-c4nccs4)cc3)cccc2C1=O`, the inhibition was -4.22% (inactive).

Turning to `O=C(CN1CCOCC1)Nc1sc2c(c1C(=O)Nc1ccc(Br)cc1)CCC2`, the inhibition is 53% (inactive).

For `COc1ccc(S(=O)(=O)Nc2ccc3c(c2)CC(=O)N([C@H](C)CO)C[C@H](C)[C@H](CN(C)C(=O)Nc2ccccc2)O3)cc1`, the inhibition is -16.9% (inactive).

With `C[C@@H]1CN([C@@H](C)CO)C(=O)c2cc(NC(=O)CCCN(C)C)ccc2O[C@@H]1CN(C)Cc1ccncc1`, the inhibition is 4.25% (inactive).

Consider `CCc1ccccc1NC(=O)Cn1cnc2scc(-c3ccc(OC)cc3)c2c1=O`, for which the inhibition was 27.3% (inactive).

In the case of `Cc1cc(C)c(NC(=O)CSc2nnc(-c3ccccc3)n2-c2ccc(F)cc2)c(C)c1`, the inhibition is 15.6% (inactive).

In the case of `C[C@@H]1CN([C@@H](C)CO)C(=O)c2cccc(NC(=O)c3nc4ccccc4s3)c2O[C@@H]1CN(C)Cc1ccc(Cl)c(Cl)c1`, the inhibition was 10.3% (inactive).

With `COc1ccc(S(=O)(=O)Nc2ccc3c(c2)CC(=O)N([C@@H](C)CO)C[C@@H](C)[C@@H](CN(C)C)O3)cc1`, the inhibition is -7.94% (inactive).

`O=C(NCCN1CCCCC1)Nc1cccc2ccccc12`: the inhibition is 5.31% (inactive).

With `O=C(CCn1nc(-c2ccc(Cl)cc2)c2ccccc2c1=O)Nc1cccc(C(F)(F)F)c1`, the inhibition is 4.42% (inactive).

Consider `COc1ccc(NC(=O)Nc2ccc3c(c2)CC(=O)N([C@@H](C)CO)C[C@@H](C)[C@@H](CN(C)Cc2ccc(C(F)(F)F)cc2)O3)cc1`, for which the inhibition was 40.7% (inactive).

As to `C[C@H](CO)N1C[C@H](C)[C@H](CN(C)C(=O)Nc2ccc(C(F)(F)F)cc2)Oc2ccc(NC(=O)Nc3ccccc3)cc2C1=O`, the inhibition was 43% (inactive).

Consider `O=C(CSc1nc2ccccc2s1)c1cc2ccccc2oc1=O`, for which the inhibition is -18% (inactive).

As for `Cc1ccc(C23CC4CC(CC(CN)(C4)C2)C3)cc1C`, the inhibition is 94.1% (active).

Turning to `C[C@H](CO)N1C[C@H](C)[C@@H](CN(C)S(=O)(=O)c2cn(C)cn2)Oc2c(NC(=O)C3CC3)cccc2C1=O`, the inhibition was -3.68% (inactive).

For the compound `O=C(CSc1nccc(=O)[nH]1)Nc1ccc([N+](=O)[O-])cc1`, the inhibition is -3.55% (inactive).

As to `C[C@@H]1CN([C@H](C)CO)C(=O)c2cc(NC(=O)NC3CCCCC3)ccc2O[C@@H]1CN(C)S(C)(=O)=O`, the inhibition is 1.34% (inactive).
